The nature of experiment [1]: antimalarial activity against Dd2 strain (AID 2302;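 active = growth inhibition above 50% at the single 2 µM test dose, taken to imply half-maximal potency below 2 µM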;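 note: 0% = DMSO untreated growth and 100% = chloroquine plus artemisinin killed control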). Conditions: P. falciparum Dd2 in RBCs, LDH growth readout, 72 h; at 2 µM; active compounds read high.
Experiment [2] is described as follows: HepG2 cytotoxicity, primary screen, cytotoxicity control for P. falciparum antimalarial project, cell-based, ATP luminescence (AID 2303;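 active = inhibition above 50%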;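 note: 0% = DMSO wells and 100% = digitonin-killed cells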). Conditions: HepG2 viability, 24-48 h, at 10 µM, active compounds read high.
In experiment [3] the target is L-lactate dehydrogenase (Plasmodium falciparum (isolate CDC / Honduras)) (UniProt Q27743). In words: PfLDH activity inhibition – cell lysate, 3D7 strain, counter-screen for P. falciparum growth inhibition project (AID 2304).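 Note: 0% = vehicle and 100% = reference inhibitor.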 The following applies: P. falciparum 3D7 crude extract, LDH APAD/NBT absorbance; at 2 µM; active compounds read high. On the technique in general: A counterscreen serves to expose hits that act by an unwanted route or on another target.

Experiment [4] in a line: inhibition of 3D7 malaria parasite growth – strain 3D7 (AID 2306).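 Note: 0% = DMSO wells and 100% = chloroquine plus artemisinin control wells.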 The following applies: P. falciparum 3D7 erythrocytic growth, LDH absorbance, 72 h; at 2 µM; active compounds read high.
Experiment [5] has as its target Calcium-dependent protein kinase 1 (Plasmodium falciparum (isolate 3D7)) (UniProt P62344). In words: PfCDPK1 kinase inhibitors, biochemical, TCAMS library (AID 1159585; cut-off not given, nearly all actives have IC50 up to about 0.98 µM;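 note: inhibitors leave more ATP so luminescence rises with inhibition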). Conditions: recombinant PfCDPK1, Kinase-Glo ATP depletion luminescence.
Experiment [6] addresses Plasmodium falciparum protein kinase 6 (PK6, PF3D7_1337100) (UniProt Q8IDW1). In words: PfPK6 kinase inhibitors, biochemical, TCAMS library (AID 1159586). Conditions: recombinant PfPK6, Kinase-Glo ATP depletion luminescence. For orientation: In Kinase-Glo more light means more ATP remaining.
The target in experiment [7] is Protein kinase 7 (PK7), Plasmodium falciparum 3D7 (PF3D7_0213400) (UniProt Q7YTF7). In words: inhibition of Plasmodium PK7 catalytic activity – biochemical, TCAMS antimalarial set, Kinase-Glo luminescence (AID 1159587). Conditions: recombinant PfPK7, Kinase-Glo ATP depletion luminescence.
For experiment [8], the target named is Calcium-dependent protein kinase 4 (Plasmodium falciparum (isolate 3D7)) (UniProt Q8IBS5). In words: PfCDPK4 kinase inhibitors, biochemical, TCAMS library (AID 1159588; cut-off not given, nearly all actives have IC50 up to about 0.91 µM). Conditions: recombinant PfCDPK4, Kinase-Glo ATP depletion luminescence.

The inhibition is the relative decrease from the control value, in per cent.

Values without a mark were called inactive. For some of these results: Potency and affinity values are given separately. Activity calls are given as the source filed them. Unless noted, the rule behind the calls is not given here.

Sequence of Plasmodium falciparum protein kinase 6 (PK6, PF3D7_1337100) (Q8IDW1 1-305): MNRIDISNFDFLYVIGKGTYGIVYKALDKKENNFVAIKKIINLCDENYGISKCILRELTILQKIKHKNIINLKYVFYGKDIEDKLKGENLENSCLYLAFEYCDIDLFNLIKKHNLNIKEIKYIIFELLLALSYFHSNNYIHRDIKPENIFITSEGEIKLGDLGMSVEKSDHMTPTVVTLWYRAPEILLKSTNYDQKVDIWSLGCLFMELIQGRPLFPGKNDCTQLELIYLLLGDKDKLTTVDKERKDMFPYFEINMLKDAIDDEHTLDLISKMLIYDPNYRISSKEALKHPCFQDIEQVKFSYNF
Sequence of Protein kinase 7 (PK7), Plasmodium falciparum 3D7 (PF3D7_0213400) (Q7YTF7 1-343): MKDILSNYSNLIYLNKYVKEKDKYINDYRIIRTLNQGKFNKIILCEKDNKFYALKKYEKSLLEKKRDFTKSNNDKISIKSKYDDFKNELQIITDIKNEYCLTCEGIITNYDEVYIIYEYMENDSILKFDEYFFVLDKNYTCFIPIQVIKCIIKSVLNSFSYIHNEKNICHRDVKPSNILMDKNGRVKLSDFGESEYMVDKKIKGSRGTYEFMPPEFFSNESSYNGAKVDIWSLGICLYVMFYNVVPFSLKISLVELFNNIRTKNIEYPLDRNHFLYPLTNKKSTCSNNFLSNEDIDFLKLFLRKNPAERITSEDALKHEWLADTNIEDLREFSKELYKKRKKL
Sequence of Calcium-dependent protein kinase 4 (Plasmodium falciparum (isolate 3D7)) (Q8IBS5 whole entry, looked up): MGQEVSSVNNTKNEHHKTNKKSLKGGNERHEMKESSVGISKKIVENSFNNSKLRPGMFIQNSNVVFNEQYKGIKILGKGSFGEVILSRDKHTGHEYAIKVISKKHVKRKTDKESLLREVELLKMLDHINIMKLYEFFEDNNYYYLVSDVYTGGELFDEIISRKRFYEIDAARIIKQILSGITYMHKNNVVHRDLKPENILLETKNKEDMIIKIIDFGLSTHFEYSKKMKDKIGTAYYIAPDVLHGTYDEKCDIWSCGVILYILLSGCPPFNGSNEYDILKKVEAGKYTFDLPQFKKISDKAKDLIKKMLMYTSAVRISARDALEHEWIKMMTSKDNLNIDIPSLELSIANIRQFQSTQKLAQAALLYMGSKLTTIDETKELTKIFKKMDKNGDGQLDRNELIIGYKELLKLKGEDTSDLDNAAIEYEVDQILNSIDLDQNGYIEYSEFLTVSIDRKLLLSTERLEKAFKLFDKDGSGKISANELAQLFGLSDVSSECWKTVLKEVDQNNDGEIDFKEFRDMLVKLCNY
Sequence of L-lactate dehydrogenase (Plasmodium falciparum (isolate CDC / Honduras)) (Q27743 whole entry, looked up): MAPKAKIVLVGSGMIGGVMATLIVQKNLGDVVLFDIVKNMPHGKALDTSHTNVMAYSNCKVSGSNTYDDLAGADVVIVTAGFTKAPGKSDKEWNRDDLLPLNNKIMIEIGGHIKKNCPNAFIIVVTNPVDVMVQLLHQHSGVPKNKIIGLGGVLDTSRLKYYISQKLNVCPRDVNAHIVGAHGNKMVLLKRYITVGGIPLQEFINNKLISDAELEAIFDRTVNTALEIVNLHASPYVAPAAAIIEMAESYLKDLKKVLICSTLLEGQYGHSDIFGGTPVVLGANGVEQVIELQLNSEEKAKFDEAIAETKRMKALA
Sequence of Calcium-dependent protein kinase 1 (Plasmodium falciparum (isolate 3D7)) (P62344 whole entry, looked up): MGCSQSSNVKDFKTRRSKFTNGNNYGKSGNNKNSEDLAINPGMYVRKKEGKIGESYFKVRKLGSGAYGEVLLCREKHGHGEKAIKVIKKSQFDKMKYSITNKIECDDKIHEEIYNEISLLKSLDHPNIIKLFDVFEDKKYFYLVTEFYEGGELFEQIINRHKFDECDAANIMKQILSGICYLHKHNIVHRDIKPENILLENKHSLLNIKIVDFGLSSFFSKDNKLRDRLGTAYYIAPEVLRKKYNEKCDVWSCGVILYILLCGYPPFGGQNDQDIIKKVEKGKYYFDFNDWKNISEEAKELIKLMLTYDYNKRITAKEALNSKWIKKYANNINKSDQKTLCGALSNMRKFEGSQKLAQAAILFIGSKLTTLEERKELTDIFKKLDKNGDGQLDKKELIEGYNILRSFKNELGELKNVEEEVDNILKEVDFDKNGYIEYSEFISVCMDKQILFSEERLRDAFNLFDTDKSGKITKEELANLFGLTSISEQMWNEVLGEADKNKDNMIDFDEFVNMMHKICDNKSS

Consider `CCN(CC)C(=O)C1CCCN(c2cc(C)nc(Nc3ccc(Cl)cc3)n2)C1` (stereo not given), for which the growth inhibition in experiment [1] is 64% (active); in experiment [4], 94% (active). Besides, the values for the inhibition in experiment [2] and in experiment [3] were 13% and 1%, respectively. Further, the outcome in experiment [5], in experiment [6], in experiment [7] and in experiment [8] was inactive.
On to `O=C(NC1CCN(Cc2ccccc2)CC1)c1csc2nc(-c3ccc(Cl)cc3)cn12`, for which the growth inhibition in experiment [1] is 14%; in experiment [4] it was 98% (active). The figures for the inhibition in experiment [2] and in experiment [3] were 19% and -10%, respectively. The result in experiment [5], in experiment [6], in experiment [7] and in experiment [8] was inactive.
Consider `C[C@H](Cc1ccc(OCCCCCCCOc2ccc(C[C@@H](C)NC[C@H](O)c3cccc(Cl)c3)cc2)cc1)NC[C@H](O)c1cccc(Cl)c1`, for which the growth inhibition is 97% (active) in experiment [1] and 99% (active) in experiment [4]. Moreover, the inhibition is 99% (active) in experiment [2] and -6% in experiment [3]. Besides, the outcome in experiment [5], in experiment [6], in experiment [7] and in experiment [8] was inactive.
With `Cc1cc(CNCCCCCCCNCc2ccc(-c3ccccc3)cc2)ccc1O`, the growth inhibition in experiment [1] is 6%; in experiment [4] it was 97% (active). In addition, the inhibition in experiment [2] is 49%; in experiment [3] it was -2%. Besides, the result in experiment [5], in experiment [6], in experiment [7] and in experiment [8] was inactive.
Take `O=C(NC1CCN(Cc2ccsc2)CC1)c1ccc(-c2cccc(C(F)(F)F)c2)s1`: the growth inhibition in experiment [1] was 3%; in experiment [4], 88% (active). For the same molecule, the inhibition in experiment [2] was 48%; in experiment [3], -2%. The outcome in experiment [5], in experiment [6], in experiment [7] and in experiment [8] was inactive.
Regarding `Cc1c(C2CCN(CCCCNC(=O)c3ccc(-c4ccc(C#N)cc4)cc3)CC2)c2ccccc2n1CCO`, the growth inhibition in experiment [1] is 99% (active); in experiment [4], 96% (active). Moreover, the values for the inhibition in experiment [2] and in experiment [3] were 28% and 1%, respectively. Also, the outcome in experiment [5], in experiment [6], in experiment [7] and in experiment [8] was inactive.
Turning to `CC(C)c1ccc(NC(=O)NCC2CCCN(CCCCCNC(=O)/C=C/c3ccc(Cl)c(Cl)c3)C2)cc1` (stereo not given), the growth inhibition is 6% in experiment [1] and 98% (active) in experiment [4]. In addition, the inhibition is 87% (active) in experiment [2] and -13% in experiment [3]. For the same molecule, the result in experiment [5], in experiment [6], in experiment [7] and in experiment [8] was inactive.
Turning to `COC(=O)c1cccc(CNCc2ccc(-c3cccc(-c4nc5ccccc5[nH]4)c3)cc2)c1`, the growth inhibition is 46% in experiment [1] and 101% (active) in experiment [4]. In addition, the inhibition in experiment [2] is 5%; in experiment [3], -3%. Also, the outcome in experiment [5], in experiment [6], in experiment [7] and in experiment [8] was inactive.
Take `CCN=C1NC2=C(CC(C(C)(C)C)CC2)C2(CCC(C(C)(C)C)CC2)S1` (stereo not given): the growth inhibition in experiment [1] and in experiment [4] was 99% (active) in each case. The inhibition in experiment [2] was 40%; in experiment [3], 4%. The outcome in experiment [5], in experiment [6], in experiment [7] and in experiment [8] was inactive.
On to `CCc1cc2c(O)c([N+](=O)[O-])c(=O)oc2cc1OCCCCCOc1cc2oc(=O)c([N+](=O)[O-])c(O)c2cc1CC`, for which the growth inhibition in experiment [1] was 0%; in experiment [4] it was 99% (active). The inhibition in experiment [2] was 11%; in experiment [3], -1%. Besides, the result in experiment [5], in experiment [6], in experiment [7] and in experiment [8] was inactive.
On to `c1cncc(NCc2ccc(-c3cc4ccncc4cc3OC3CCNCC3)s2)c1`, for which the growth inhibition in experiment [1] is 19%; in experiment [4], 100% (active). The inhibition in experiment [2] was 4%; in experiment [3], 2%. For the same molecule, the result in experiment [5], in experiment [6], in experiment [7] and in experiment [8] was inactive.
Take `CN(C)CCN(C)Cc1ccc(-c2cccc(NC(=O)c3cccc(C#N)c3)c2)cc1`: the values for the growth inhibition in experiment [1] and in experiment [4] were 11% and 94% (active), respectively. Moreover, the inhibition was 23% in experiment [2] and -4% in experiment [3]. The result in experiment [5], in experiment [6], in experiment [7] and in experiment [8] was inactive.
In the case of `O=C(NCc1ccc(Cl)c(Cl)c1)c1ccc(-c2nc3ccc(Cl)cc3[nH]2)cc1`, the growth inhibition in experiment [1] was 22%; in experiment [4] it was 96% (active). Besides, the inhibition is 20% in experiment [2] and -6% in experiment [3]. The outcome in experiment [5], in experiment [6], in experiment [7] and in experiment [8] was inactive.
With `Clc1ccccc1CNc1noc(-c2sccc2Br)n1`, the growth inhibition was 93% (active) in experiment [1] and 97% (active) in experiment [4]. The results for the inhibition in experiment [2] and in experiment [3] were 0% and -7%, respectively. For the same molecule, the outcome in experiment [5], in experiment [6], in experiment [7] and in experiment [8] was inactive.
Take `O=C(Nc1ccc(F)c(F)c1)c1ccc(CN2CCCN(Cc3cccc(O)c3)CC2)cc1`: the growth inhibition in experiment [1] was 57% (active); in experiment [4] it was 92% (active). Further, the inhibition in experiment [2] was 43%; in experiment [3], -1%. The result in experiment [5], in experiment [6], in experiment [7] and in experiment [8] was inactive.
With `O=C(Nc1ccc(F)cc1F)NC1CCN(CCCCCNC(=O)[C@@H]2C[C@H]2c2ccc(Cl)c(Cl)c2)CC1`, the growth inhibition in experiment [1] is 32%; in experiment [4], 100% (active). In addition, the inhibition was 41% in experiment [2] and 1% in experiment [3]. Also, the result in experiment [5], in experiment [6], in experiment [7] and in experiment [8] was inactive.
For the molecule `CCCN(Cc1ccc(C)cc1)Cc1cc(=O)c2cc(Cl)ccc2[nH]1`, the growth inhibition in experiment [1] is 91% (active); in experiment [4], 86% (active). In addition, the inhibition in experiment [2] is 51% (active); in experiment [3], 4%. For the same molecule, the outcome in experiment [5], in experiment [6], in experiment [7] and in experiment [8] was inactive.
Consider `CCOC(=O)c1ccc(NC(=O)Nc2ccc(-c3ccc(-c4nc5ccc(C(F)(F)F)cc5[nH]4)cc3)cc2)cc1`, for which the figures for the growth inhibition in experiment [1] and in experiment [4] were 52% (active) and 102% (active), respectively. Moreover, the inhibition in experiment [2] was 20%; in experiment [3] it was -2%. The result in experiment [5], in experiment [6], in experiment [7] and in experiment [8] was inactive.
`Cc1cccc2[nH]c(-c3cccc(-c4cccc(NC(=O)c5ccc(=O)[nH]n5)c4)c3)nc12`: the growth inhibition was 32% in experiment [1] and 101% (active) in experiment [4]. Moreover, the inhibition in experiment [2] is 10%; in experiment [3], -1%. For the same molecule, the outcome in experiment [5], in experiment [6], in experiment [7] and in experiment [8] was inactive.
Regarding `COc1ccc(NC(C)C(=O)Nc2ccc(Br)cc2)cc1S(=O)(=O)N1CCCCC1` (stereo not given), the growth inhibition is 97% (active) in experiment [1] and 99% (active) in experiment [4]. The inhibition in experiment [2] was 2%; in experiment [3], -2%. The outcome in experiment [5], in experiment [6], in experiment [7] and in experiment [8] was inactive.

Values taken from PubChem BioAssay.
